From PubChem BioAssay (Tox21)
Several values for one entry are separate records, joined by “and”; a condition that tells them apart may be missing. Identical values can stand only once. Inconclusive results are not listed. A structure can be active in one record and inactive in another. Activity calls are given as the source filed them. Unless noted, calls follow the shape of the dose curve; as a rule, active = well fitted curve in the direction sought with a large enough effect in the repeat runs; inconclusive = weak or mixed curves; inactive = no such curve, though single readings can be large; an effect the other way counts as inactive or inconclusive.

Tests used:
[1] = qHTS assay to identify small molecule agonists of H2AX (AID 1224845; active = well fitted activation curve with a large enough effect in the signal ratio in the repeat runs, not every such curve was filed as active; the % refers to the signal ratio)
Procedure, shortened: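 Phospho-H2AX Ser139 measured by HTRF (ex 320 nm; em 665 and 620 nm) after 24 hr antibody incubation. Compounds, 15 concentrations, 0.76% DMSO, were applied to CHO-K1 cells for 3hr at 37C before lysis.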

[2] = qHTS assay to identify small molecule agonists of H2AX - cell viability counter screen (AID 1224847; calls by dose curve; also: top concentration of the series differs between compounds; nearly all actives have a fitted effect of over 30% in size)
Procedure, shortened: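 Cytotoxicity counter screen in wild-type CHO-K1 cells: a 3 hr compound treatment at 37C across 15 concentrations, followed by CellTiter-Glo luminescence to gauge viable cells.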

[3] = qHTS RealTime-Glo MT Cell Viability Assay in HEK293 cells - 32 hour (AID 1224868); also: nearly all actives have a fitted effect of over 50% in size; also: potency is read from the fitted curve at half-maximal effect
Procedure, shortened: (§1)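 Cells + reagent dispensed (600 cells/well, HEK293) → 5 h at 37 C/5% CO2 → 23 nL compound in DMSO pinned → 40 h at 37 C → luminescence read at 0, 8, 16, 24, 32, 40 h.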

[4] = A CellTox Green Cytotoxicity Assay to monitor cytotoxicity in HEK293 cells - 0 hour (AID 1224869); also: nearly all actives have a fitted effect of over 50% in size
Procedure, shortened: (§2)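 Real-time, in one plate: 600 HEK293 cells/well with dead-cell DNA dye, pinned compound after 5 h, 37 C incubation over 40 h; viable cells give no appreciable fluorescence.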

[5] = qHTS RealTime-Glo MT Cell Viability Assay in HepG2 cells - 40 hour (AID 1224870); also: nearly all actives have a fitted effect of over 50% in size
Procedure, shortened: (§3)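 Real-time viability: cells seeded at 600 per well together with NanoLuc and cell-permeant prosubstrate, compounds added after 5 h incubation. Luminescence tracked at 0, 8, 16, 24, 32 and 40 h of exposure.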

[6] = A CellTox Green Cytotoxicity Assay to monitor cytotoxicity in HEK293 cells - 40 hour (AID 1224871); also: nearly all actives have a fitted effect of over 45% in size
Procedure, shortened: as §2

[7] = qHTS RealTime-Glo MT Cell Viability Assay in HEK293 cells - 16 hour (AID 1224872); also: nearly all actives have a fitted effect of over 50% in size; also: potency is read from the fitted curve at half-maximal effect
Procedure, shortened: as §1

[8] = qHTS RealTime-Glo MT Cell Viability Assay in HepG2 cells - 8 hour (AID 1224873); also: nearly all actives have a fitted effect of over 55% in size
Procedure, shortened: as §3

[9] = qHTS RealTime-Glo MT Cell Viability Assay in HEK293 cells - 40 hour (AID 1224874); conditions: RealTime-Glo luminescence; max response: stronger effect = lower value; also: nearly all actives have a fitted effect of over 50% in size; also: potency is read from the fitted curve at half-maximal effect
Procedure, shortened: (§4)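 Kinetic, non-lysing viability readout. Seed HEK293 (600/well) with reagent, incubate 5 h at 37 C/5% CO2, pin 23 nL compound in DMSO, incubate at 37 C, read luminescence at 0, 8, 16, 24, 32, 40 h.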

[10] = A CellTox Green Cytotoxicity Assay to monitor cytotoxicity in HEK293 cells - 24 hour (AID 1224875); also: nearly all actives have a fitted effect of over 45% in size
Procedure, shortened: as §2

[11] = A CellTox Green Cytotoxicity Assay to monitor cytotoxicity in HepG2 cells - 16 hour (AID 1224876); also: nearly all actives have a fitted effect of over 45% in size
Procedure, shortened: (§5)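 Cytotoxicity was tracked as dead-cell DNA fluorescence in HepG2 cells treated with test compounds at 37 C; each time-point value comes from one kinetic series spanning 0, 8, 16, 24, 32 and 40 h.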

[12] = qHTS RealTime-Glo MT Cell Viability Assay in HepG2 cells - 32 hour (AID 1224877); also: nearly all actives have a fitted effect of over 55% in size
Procedure, shortened: (§6)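 Real-time, nonlytic viability: 600 HepG2 cells/well mixed with NanoLuc enzyme plus prosubstrate; 5 h settle, compound (DMSO) added by pintool; luminescence monitored over 40 h at 37 C.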

[13] = A CellTox Green Cytotoxicity Assay to monitor cytotoxicity in HepG2 cells - 24 hour (AID 1224878); also: nearly all actives have a fitted effect of over 45% in size
Procedure, shortened: as §5

[14] = qHTS RealTime-Glo MT Cell Viability Assay in HEK293 cells - 0 hour (AID 1224880)
Procedure, shortened: as §4

[15] = A CellTox Green Cytotoxicity Assay to monitor cytotoxicity in HEK293 cells - 32 hour (AID 1224881); also: nearly all actives have a fitted effect of over 40% in size
Procedure, shortened: as §2

[16] = qHTS assay to identify small molecule agonists of the hypoxia (HIF-1) signaling pathway (AID 1224846; active = well fitted activation curve with a large enough effect in the signal ratio in the repeat runs, not every such curve was filed as active; the % refers to the signal ratio)
Procedure, shortened: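 ME-180 HRE-bla reporter cells; compounds in DMSO, 17 h at 37C; read-out beta-lactamase via CCF4-AM FRET.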

[17] = A CellTox Green Cytotoxicity Assay to monitor cytotoxicity in HepG2 cells - 40 hour (AID 1224879); also: nearly all actives have a fitted effect of over 40% in size
Procedure, shortened: as §5

[18] = qHTS assay to identify small molecule antagonists of the estrogen related receptor (ERR) signaling pathway from Tox21 library (AID 1224848); also: nearly all actives have a fitted effect of over 50% in size; also: potency is read from the fitted curve at half-maximal effect
Procedure, shortened: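 Luciferase luminescence (ONE-Glo, 30 min room temperature) was the read-out. Cells of the NTP-supplied ERR line, 2,000 per well, were given 6 h at 37 C before compound addition in DMSO and 18 h exposure at 37 C.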

[19] = qHTS assay to identify small molecule agonists of the estrogen related receptor (ERR) signaling pathway from Tox21 library (AID 1224849; calls by dose curve; also: nearly all actives have a fitted effect of over 15% in size); conditions: ERR reporter cell line, ONE-Glo luciferase, 18 h
Procedure, shortened: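 Luciferase activity in ERR pathway reporter cells served as the agonist readout; exposure lasted 18 h at 37 C, with ONE-Glo detection after 30 min at room temperature.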

[20] = qHTS RealTime-Glo MT Cell Viability Assay in HepG2 cells - 24 hour (AID 1224867); also: nearly all actives have a fitted effect of over 50% in size
Procedure, shortened: as §6
% is scaled to controls: 0 for no effect and ±100 for the full control effect.

Cn1cnc2c1c(=O)[nH]c(=O)n2C
inactive: Potency [1] | Potency [2] | Potency [3] | Potency [4] | outcome [5] | Potency [6] | Potency [7] | outcome [8] | max response [9] 8.97% and 7.21% | Potency [10] | Potency [11] | outcome [12] | Potency [13] | Potency [14] | Potency [15]

CCN1CCCC1=O
inactive: Potency [1] | outcome [16] | Potency [2] | Potency [3] | Potency [4] | outcome [5] | Potency [7] | outcome [8] | max response [9] 0.414% and 1.37% | Potency [10] | outcome [12] | Potency [13] | Potency [17] | Potency [14] | Potency [15]

NC(=O)N/N=C/c1ccc([N+](=O)[O-])o1
inactive and 48.6 µM (active): Potency [18]
inactive: Potency [1] | Potency [2] | activity change, positive = activation ([19]; at 42.5 µM (top of the series)) -13.7% | activity change, positive = activation ([19]; at 92.4 µM (top of the series)) -3.25% and -34% | Potency [3] | Potency [4] | outcome [5] | Potency [6] | Potency [7] | outcome [8] | max response [9] -0.165% | Potency [10] | outcome [12] | Potency [13] | Potency [14] | Potency [15]

CC(C)Cc1ccc(C(C)C(=O)O)cc1 (centres undefined)
inactive: Potency [1] | Potency [2] | Potency [18] | activity change, positive = activation ([19]; at 42.5 µM (top of the series)) 3.45% | activity change, positive = activation ([19]; at 92.4 µM (top of the series)) -6.89% and 1.38% | Potency [3] | Potency [4] | outcome [5] | Potency [7] | outcome [8] | max response [9] 5.92% and 7.46% and 3.63% | Potency [10] | Potency [11] | outcome [12] | Potency [17] | Potency [14] | Potency [15]

CCc1cc(C(N)=S)ccn1
inactive: Potency [1] | Potency [2] | outcome [20] | Potency [3] | Potency [4] | outcome [5] | Potency [6] | Potency [7] | outcome [8] | max response [9] 1.51% and 1.72% and 1.47% | Potency [10] | Potency [11] | outcome [12] | Potency [13] | Potency [14] | Potency [15]

Cc1cnc(NC(=O)C2=C(O)c3ccccc3S(=O)(=O)N2C)s1
inactive: Potency [1] | Potency [2] | Potency [3] | Potency [4] | outcome [5] | Potency [6] | Potency [7] | outcome [8] | max response [9] 6.82% and -5.33% and 4.88% | Potency [10] | outcome [12] | Potency [13] | Potency [17] | Potency [14] | Potency [15]

Cc1c(N(C)C)c(=O)n(-c2ccccc2)n1C
inactive: Potency [1] | Potency [2] | outcome [20] | Potency [3] | Potency [4] | outcome [5] | Potency [6] | Potency [7] | outcome [8] | max response [9] 8.84% and 0.672% and 6.67% | Potency [10] | Potency [11] | outcome [12] | Potency [17] | Potency [14] | Potency [15]

NC(=O)NO
inactive: Potency [1] | Potency [2] | Potency [3] | Potency [4] | outcome [5] | Potency [6] | Potency [7] | outcome [8] | max response [9] 19.8% and 1.62% | Potency [10] | Potency [11] | outcome [12] | Potency [13] | Potency [17] | Potency [14] | Potency [15]

CO[C@H]1C=CO[C@@]2(C)Oc3c(C)c(O)c4c(O)c(c(/C=N/N5CCN(C)CC5)c(O)c4c3C2=O)NC(=O)/C(C)=C\C=C[C@H](C)[C@H](O)[C@@H](C)[C@@H](O)[C@@H](C)[C@H](OC(C)=O)[C@@H]1C
inactive: Potency [2] | activity change, positive = activation ([19]; at 42.5 µM (top of the series)) -25.2% and -32.7% | activity change, positive = activation ([19]; at 92.4 µM (top of the series)) -53.6% | Potency [4] | outcome [5] | Potency [6] | Potency [10] | Potency [11] | outcome [12] | Potency [13] | Potency [17] | Potency [14] | Potency [15]
active: Potency [18] 48.8 µM and 23.7 µM | Potency [3] 19.6 µM and 9.88 µM | Potency [7] 6.96 µM and 2.21 µM and 21.3 µM | Potency [9] 22 µM and 15.7 µM

CCN(CC)CCOC(=O)c1ccc(N)cc1
inactive: Potency [1] | Potency [2] | Potency [18] | activity change, positive = activation ([19]; at 42.5 µM (top of the series)) 3.59% | activity change, positive = activation ([19]; at 92.4 µM (top of the series)) 2.93% | Potency [3] | Potency [4] | outcome [5] | Potency [7] | outcome [8] | max response [9] -6.53% and -0.799% | Potency [10] | outcome [12] | Potency [13] | Potency [17] | Potency [14] | Potency [15]

O=c1c(-c2ccc(O)cc2)coc2cc(O)cc(O)c12
inactive: outcome [16] | Potency [2] | Potency [4] | outcome [5] | outcome [8] | Potency [10] | outcome [12] | Potency [13] | Potency [14] | Potency [15]
active: Potency [3] 24.5 µM | Potency [7] 21.9 µM | Potency [9] 19.2 µM and 19.5 µM
